L3MBTL1 block: blocks human L3MBTL1; Q9Y468; AlphaScreen L3MBTL1–H3K9me1 peptide binding; Potency, µM (top dose mostly 57.1 µM), for inactives: at the top dose activity, negative = inhibition, actives largely listed as inhibitors; 0.66% of 230,000 active; AID 485360; note: % is set by controls: 0 for no effect and ±100 for the full control effect; nearly all actives have a fitted effect of over 60% in size
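Displacement of a biotinylated histone H3(1-15) peptide monomethylated at Lys9 (75 nM) from L3MBTL1 (50 nM) was measured by AlphaScreen after a 30 min room-temperature compound incubation; cefsulodin titration served as intraplate control.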
HP1b binding inh: inhibitors of HP1-beta chromodomain binding to methylated histone tails | AID 540317 | AlphaScreen HP1-beta / biotin-H3K9me3 peptide binding | 0.56% of 390,000 active | P83916 | Potency, µM (doses to about 114 µM), inactives show at the highest dose activity change, negative = inhibition, hits mostly inhibitors; note: nearly all actives have a fitted effect of over 70% in size
Target sequence (P83916 whole entry, looked up): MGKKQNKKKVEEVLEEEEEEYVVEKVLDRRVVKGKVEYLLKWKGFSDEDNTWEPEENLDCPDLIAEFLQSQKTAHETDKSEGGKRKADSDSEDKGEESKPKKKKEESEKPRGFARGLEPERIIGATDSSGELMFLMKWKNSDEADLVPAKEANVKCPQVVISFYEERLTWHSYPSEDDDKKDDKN
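Compound inhibition of the preformed complex between 50 nM HP1-beta and 50 nM biotinylated H3K9me3 peptide was read by AlphaScreen. Buffer was PBS pH 7.4 with 0.01% Tween-20. Incubations ran 30 min at room temperature, with 10 ug/mL donor/acceptor beads.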
BAZ2B block: blocks human BAZ2B | Potency, µM (titrated, usually from 114 µM), for the others: at the highest dose activity change, negative = inhibition, usual class: inhibitors | AlphaScreen BAZ2B-H3K14Ac peptide displacement | Q9UIF8 | 4.4% of 360,000 active; note: % is set by controls: 0 for no effect and ±100 for the full control effect; nearly all actives have a fitted effect of over 60% in size
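BAZ2B 50 nM plus b-H3(5-23)K14Ac 50 nM, PBS pH 7.4/0.01% Tween-20, 30 min RT; compound added (max 110 uM), 30 min RT; streptavidin donor/Ni-chelate acceptor beads 10 ug/mL final, 20 min dark; AlphaScreen read.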
JMJD2A Tudor: JMJD2A Tudor domain (human) inhibition; Potency, µM (titrated, usually from 114 µM), for the others: at the highest dose activity change, negative = inhibition, most hits filed as inhibitors; AlphaScreen JMJD2A-Tudor / H3K4me3 peptide binding; O75164; 4.4% of 390,000 active; note: % is set by controls: 0 for no effect and ±100 for the full control effect; nearly all actives have a fitted effect of over 50% in size
G9a inh: inhibitors of human histone lysine methyltransferase G9a; Q96KQ7; 8.8% of 350,000 active; G9a H3K9 monomethylation, AlphaScreen, 2 h; Potency, µM (doses to about 102 µM), for inactives: top-dose activity, negative = inhibition, hits mostly inhibitors; note: % is set by controls: 0 for no effect and ±100 for the full control effect; nearly all actives have a fitted effect of over 75% in size
Target sequence (Q96KQ7 913-1193 limits assumed): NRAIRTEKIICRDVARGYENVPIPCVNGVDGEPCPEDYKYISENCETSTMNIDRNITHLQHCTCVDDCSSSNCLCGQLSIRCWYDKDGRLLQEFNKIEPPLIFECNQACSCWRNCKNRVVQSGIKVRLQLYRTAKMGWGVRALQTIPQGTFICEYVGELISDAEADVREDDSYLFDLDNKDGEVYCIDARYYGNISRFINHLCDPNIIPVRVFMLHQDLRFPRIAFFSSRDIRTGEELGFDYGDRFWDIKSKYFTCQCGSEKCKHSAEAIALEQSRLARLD
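Enzyme 20 nM + cpd, 15 min RT; add b-H3K9 pep 500 nM / SAM 20 uM; 2 h RT; anti-H3K9me1 Ab 0.5 ug/mL + SA donor / anti-rabbit acceptor beads 20 ug/mL each, 10 min; AlphaScreen read.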
Sfp PPTase inh: Sfp phosphopantetheinyl transferase inhibition; Q9F4F7; Biochemical Sfp PPTase activity, qHTS; Potency, µM, inactives show largest response in the series, negative = inhibition, most hits filed as inhibitors; 3.5% of 310,000 active;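 note: the enzyme is Sfp with the accession as filed and its product quenches rhodamine fluorescence; 0% = enzyme reaction without inhibitor and -100% = no enzyme wells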
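Sfp 15 nM + cpd, 15 min RT; start w/ rhodamine-CoA 5 uM, BHQ-2-YbbR 12.5 uM (final); 50 mM Hepes pH 7.6, 10 mM MgCl2, 0.01% NP-40, 0.01% BSA; read 525/598 nm at 0 and 30 min.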
* marks the source's active call; other numbers are inactive results; ? = inconclusive; . = not tested or not shown; ! = not confirmed by another sample; [ ] = remark or other dose. Sampled rows, rich in hits. Any-hit rate of the full collection: about 12%. Calls come from the whole dose curve; as a rule, active = well fitted curve in the direction sought with a large enough effect; inconclusive = small, poorly fitted or top-dose-only effect, or another doubt; inactive = no such curve, though single readings can be large; an effect the other way counts as inactive or inconclusive. Potency is the fitted concentration of half-maximal effect.

SMILES | L3MBTL1 block | HP1b binding inh | BAZ2B block | JMJD2A Tudor | G9a inh | Sfp PPTase inh
C=CCOc1cccc(C2C(C(=O)c3ccco3)=C(O)C(=O)N2CCN2CCOCC2)c1 (stereo not drawn) | -3% | 48% | ? | ? | -27%[12.7 µM] | -15%
O=C(Cc1cccs1)NNC(=S)NCc1ccco1 | -4% | 25% | -3% | -17% | 50µM* | 7%
COc1ccc(NC(=O)c2ccco2)cc1NC(=O)c1ccc(OC(C)C)cc1 | . | 17% | ? | -32% | -48%[59 µM] | .
CCOC(=O)[C@H](Cc1ccc(O)cc1)NC(=O)c1ccccc1 | . | . | . | . | . | 4%
CCc1ccc(NC(=O)CS(=O)CC(=O)Nc2ccc(N3CCOCC3)cc2)cc1 (stereo not drawn) | . | 4% | 79µM* | 40µM* | 50µM* | 7%
Cc1c(C(=O)N(Cc2ccc(N(C)C)cc2)CC2CCCO2)oc2ccccc12 (stereo not drawn) | . | ? | 11µM* | 28µM* | 14µM*! | -12%
O=C(N/N=C/c1cccnc1)c1cc2c(ccc3ccccc32)o1 | 8% | 30% | -12% | -34% | -39%[12.7 µM] | -6%
COc1cc(Cl)c(NC(=O)CN(C)S(=O)(=O)c2ccc3c(c2)CCCC(=O)N3)c(OC)c1 | . | 37% | 2%[57.1 µM] | -8% | -1%[59 µM] | .
O=[N+]([O-])c1ccc(Cl)c(C2Nc3cccc4cccc(c34)N2)c1 | ? | ? | 18µM* | 25µM* | 13µM* | ?
O=C(CC(C(=O)O)c1ccc(Cl)cc1)c1ccc(Br)cc1 (stereo not drawn) | . | 12% | 2% | -5% | -6% | 21%
O=C(O)CCC(=O)Nc1ccc(SSc2ccc(NC(=O)CCC(=O)O)cc2)cc1 | . | 30% | -1% | ? | ? | 18µM*
COc1ccc(NC(=O)c2sc3nc(N4CCOCC4)c4c(c3c2N)CC(C)(C)OC4)cc1 | . | 59% | -1% | -5% | . | 2%
CCC(C)[C@H]1CNCCN1CCc1cc(C(F)(F)F)cc(C(F)(F)F)c1 (stereo partly drawn) | -5% | 26% | 50µM* | -35% | -19%[2.33 µM] | .
COc1ccc(-c2noc(-c3ccc(NCc4ccco4)c([N+](=O)[O-])c3)n2)cc1OC | . | 18% | -11% | -8% | -9%[59 µM] | .
Cc1ccc(N2CCN(C(=O)c3cn(C)c4ccc(S(=O)(=O)N5CCCC5)cc4c3=O)CC2C)cc1 (stereo not drawn) | . | 7% | . | ? | -5%[59 µM] | .
CCCN1CNc2c(c(=O)[nH]c(=S)n2CCc2ccccc2C)C1 | . | 34% | . | -16% | . | .
CCOc1ccccc1NC(=O)COC(=O)C1CC(=O)N(c2c(C)cccc2C)C1 (stereo not drawn) | . | -21% | -27% | 1% | 56µM* | 14%
CC(=O)c1ccc(N=Nc2ccc(C)cc2)cc1 | . | ? | 7.9µM* | 7.9µM* | 7.9µM* | 0%
Cc1cc(C)cc(NC(=O)CSc2nnc(CNC(=O)c3ccco3)o2)c1 | . | 14%[57 µM] | -18% | -17% | 2% | 9%
Cc1cccc(CNC(=O)C(=O)Nc2ccccc2C)c1 | . | 29% | -19% | -9% | 8%[59 µM] | .
CSc1ccc(CCNC(=O)CCc2c(C)nc3c(-c4ccccc4)c(C)nn3c2C)cc1 | . | 59% | -4% | 2% | 1%[59 µM] | .
N#CCCCS(=O)(=O)c1nnnn1-c1ccc(F)cc1Br | . | . | . | . | . | 7%
CC(=O)c1c(C)[nH]c(C(=O)NNC(=O)COc2cc(C)cc(C)c2)c1C | 0% | 17% | -26% | -14% | 50µM* | .
Clc1cccc(CN2CCCCCC2)c1Cl | 5% | ? | ? | 0.71µM* | 20µM* | -2%
CC(C)CO/N=C1/C[C@@H](O)[C@@H](O)[C@@H]2[C@@H]3C(=O)N(Cc4ccccc4)C(=O)[C@H]3CC[C@@H]12 | . | . | . | . | . | 14%
SMILES | L3MBTL1 block | HP1b binding inh | BAZ2B block | JMJD2A Tudor | G9a inh | Sfp PPTase inh
COc1ccc(C)cc1NC1(c2ccccc2)C(=O)c2ccccc2C1=O | . | ? | ? | 28µM* | 13µM* | .
CCOC(=O)CN(C(=O)CSc1nnc(CNc2ccc(C)cc2C)o1)c1ccccc1 | -18% | -10% | 50µM* | ? | -8%[59 µM] | -4%
Cc1cc(-c2ccc(C)c(S(=O)(=O)Nc3cccc(C#N)c3)c2)on1 | . | 18% | -2% | -11% | -3%[59 µM] | .
Nc1n[nH]c(N)c1N=Nc1cccc(F)c1 | -14% | -17% | 40µM* | ? | ? | 2%
[O-]/[N+](=C\c1cccc(Br)c1)c1ccccc1 | . | 14% | 27% | -15% | 40µM* | 12%
CCOc1ccc(C2=NC(c3ccncc3)=Nc3ccc(C)cc3N2)cc1OCC | . | -9% | ? | ? | -33%[59 µM] | .
CCC(C)(C)c1ccc(CC(C)CN2C[C@@H](C)O[C@@H](C)C2)cc1 (stereo partly drawn) | . | . | . | . | 12%[12.7 µM] | -5%
Nc1nnc(-c2ccc(Cl)c([N+](=O)[O-])c2)s1 | 0% | 2% | -20% | -21% | 45µM* | -19%
NC(=O)C(CC(=O)O)NC(=O)[C@@H]1CCCNc2c(I)cc([N+](=O)[O-])cc2C(=O)N[C@@H](CO)C(=O)N[C@@H](Cc2ccc(O)cc2)C(=O)N1 (stereo partly drawn) | -2% | 14% | -26% | ? | 50µM* | -10%
CC(=O)N1CCC(Nc2ccc(C)cc2)CC1 | . | 11% | 3% | -20% | ? | 13%
Cc1cc(N2C(=O)C(O)=C(C(=O)c3ccco3)C2c2ccc(Cl)cc2)no1 (stereo not drawn) | . | 28% | -23% | 4% | ? | 11%
Nc1c(C(=O)Nc2ccc(Br)cc2)sc2nc(-c3ccco3)ccc12 | 1% | 40% | ? | -1% | ? | 10µM*
CCOc1ccc(NC(=O)c2sc3nc4c(cc3c2N)CCCCCC4)cc1 | . | 31% | -2% | 1% | 4%[59 µM] | .
O=S(=O)(c1ccccc1)c1nc(-c2cccs2)oc1N1CCCCC1 | . | -23% | 35µM* | -17% | ? | .
CC(=O)Oc1ccc(C(=O)O)cc1OC(C)=O | -8% | 48% | ? | -1% | 12%[59 µM] | -18%

Source: PubChem (National Center for Advancing Translational Sciences (NCATS))
